MARV entry inh: blocks Marburg virus binding to or entry into cells. Marburg virus pseudotyped entry inhibition, cell reporter. Potency, µM (series often up to 37.8 µM), for the others: at the highest dose activity change, negative = inhibition, hits mostly inhibitors. 300,000 compounds, 1.8% hits; calls by dose curve; tested in HEK293 cells
Sm TGR block: S. mansoni TGR enzyme inhibition; purified TGR, DTNB reduction, TNB absorbance 405 nm; Potency, µM (titrated, usually from 114 µM), without a hit: top-dose activity change, negative = inhibition, most hits filed as inhibitors; 360,000 compounds, 3% hits; active means well fitted inhibition curve with a large enough effect; inconclusive means small, poorly fitted or top-dose-only effect; inactive means no such curve, though single readings can be large or run the other way; further: nearly all actives have a fitted effect of over 60% in size
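Kinetic colorimetric format: TGR-catalysed, NADPH-driven DTNB reduction monitored via TNB absorbance. Enzyme dispensed at 20 nM; compound exposure 15 min at room temperature before reaction start.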
Vaccinia Venus: inhibitors of vaccinia virus (Venus reporter); Vaccinia virus Venus reporter expression, fluorescence; Potency, µM (doses to about 36.5 µM), without a hit: at the top dose activity change, negative = inhibition, usual class: inhibitors; 330,000 compounds, 0.46% hits; calls by dose curve; tested in A549 cells; further: nearly all actives have a fitted effect of over 30% in size
LASV entry inh: blocks Lassa virus binding to or entry into cells; Lassa virus pseudotype entry inhibition, cell reporter; Potency, µM (doses to about 37.9 µM), for inactives: at the top dose activity change, negative = inhibition, hits mostly inhibitors; 300,000 compounds, 1.2% hits; AID 540256; calls by dose curve; tested in HEK293 cells; further: nearly all actives have a fitted effect of over 50% in size
FMDV inh: foot and mouth disease virus antiviral activity. 410,000 compounds, 1.2% hits. Potency, µM (series often up to 57.9 µM), without a hit: top-dose activity change, negative = inhibition, usual class: inhibitors. FMDV antiviral cell-based qHTS. AID 1159524; calls by dose curve; tested in HEK293T cells; further: read-out not given here; nearly all actives have a fitted effect of over 45% in size
VACV mCherry inh: vaccinia inhibition (mCherry reporter); 310,000 compounds, 0.63% hits; Potency, µM (series often up to 36.5 µM), without a hit: at the highest dose activity change, negative = inhibition, most hits filed as inhibitors; Vaccinia virus mCherry reporter infection, fluorescence; AID 720579; calls by dose curve; tested in A549 cells; further: nearly all actives have a fitted effect of over 35% in size
* marks the source's active call; other numbers are inactive results; i = inactive; ? = inconclusive; . = not tested or not shown; ! = a repeat was not active; [ ] = dose if it differs, or a comment. Most compounds without a hit are left out; they make up all but 5.4% or so of the library. On the % scale 0 is the no-effect control and ±100 the full control effect; potency means the concentration at half of the fitted maximal effect.

SMILES	MARV entry inh	Sm TGR block	Vaccinia Venus	LASV entry inh	FMDV inh	VACV mCherry inh
CC(C)NC(=O)CS(=O)(=O)c1ccccc1	.	-25.3%	-5.9%	.	-4.6%	i
CC(C)(C)c1ccc(C[C@H](C(=O)O)N2C(=O)c3ccc(C(=O)O)cc3C2=O)cc1	.	-3.2%	.	.	.	.
CC(C)(C)NC(=O)CCN(/N=C/c1ccc([N+](=O)[O-])o1)C1=NS(=O)(=O)c2ccccc21	?	?	10µM*	-2.5%	?	?
Cc1ccc(S(=O)(=O)N2CCOC23CCN(C(=O)c2cc(Cl)ccc2Cl)CC3)cc1	.	-14.4%	.	.	-7.6%	.
Oc1ccc(Cn2ccnc2)c2cccnc12	?	22.4µM*	-6.6%	?	11.0%	?
COc1cc(=O)n2c(c1C(=O)N(C)Cc1nccs1)CCN(Cc1c(F)ccc(F)c1F)CC2	.	.	-2.1%	.	-1.1%	-8.2%
CN(C1CCCCC1)S(=O)(=O)c1ccc(NC(=O)c2ccc(Br)o2)cc1	-13.0%	-3.8%	?	11.2µM*	-23.1%	.
CCc1ccc(NCc2cc3cc4c(cc3n(CC(=O)Nc3ccc(Cl)cc3)c2=O)OCO4)cc1	.	?	4.9%	14.2%[46.1 µM]	-12.9%	-3.4%
COc1cc(C(=O)N(Cc2ccc(F)cc2)Cc2ccco2)cc(OC)c1OC	?	-7.0%	2.1%	-14.7%[46.1 µM]	-22.4%	-1.1%
O=C(NC1=NCCS1)C1CCN(S(=O)(=O)c2cc([N+](=O)[O-])ccc2Cl)CC1	?	.	-24.4%	-19.9%	?	?
COc1ccc(-c2nc3cc(C)ccc3cc2CN(C(=O)c2ccc(C)s2)C2CC2)cc1OC	.	.	-8.6%	.	-14.0%	-20.7%
Oc1cc(-c2nc3ccccc3s2)cc2c1OCCN(Cc1cccn1-c1ccc(Cl)cn1)C2	.	.	-0.9%	.	25.5%	-7.4%
COc1ccc(CCN)cc1O	?	.	-7.8%	.	-12.1%	-8.3%
COc1ccccc1C1CN(CCNC(=O)c2sccc2Cl)Cc2ccccc2O1 (configuration not stated)	.	.	3.7%	.	-5.7%	-13.3%
CCC(=O)NC(NC(=S)Nc1cccc2cccnc12)C(Cl)(Cl)Cl (configuration not stated)	?	-6.8%	-5.4%	-2.5%	9.8%	-27.6%
O=C(O)c1ccc(COc2c(F)c(F)c(F)c(F)c2F)o1	-3.7%	44.7µM*	.	7.2%	-12.8%	.
Cn1c(=N)n(CC(=O)c2ccc(F)cc2)c2ccccc21	?	-10.7%	-12.6%	?	-24.2%	-18.2%
COC(=O)c1cccc(-n2c(CCC(=O)O)ccc2-c2cccs2)c1	.	3.55µM*	-6.8%	2.5%[46.1 µM]	-11.7%	-14.2%
O=C(O)C[C@H](SCc1ccc(C(=O)O)o1)C(=O)O	-0.1%	.	.	.	.	.
Oc1ccc(CNc2ccccc2)c2cccnc12	?	0.251µM*	.	?	?	.
CCOC(=O)/C=C/C(=O)OCC(=O)Nc1cccc(Br)c1	-6.2%[46.1 µM]	17.8µM*	-26.3%	-4.4%	0.5%	-15.5%
CC/C=C\C/C=C\C/C=C\CCCCCCCC(=O)O	.	35.5µM*	-19.2%	.	-11.6%	-0.6%
Cc1ccc(Nc2nc(-c3ccncc3)nc3ccccc23)cc1	2.24µM*	1.2%	-1.3%	1.0%	-25.3%	?
Cn1c(-c2ccccc2)cc(=O)cc1-c1ccccc1	.	.	-6.0%	.	1.3%	2.8%
CNC(=S)Nc1cccc(C(=O)OC)c1	?	31.6µM*	-2.3%	0.4%	67.7%	i
SMILES	MARV entry inh	Sm TGR block	Vaccinia Venus	LASV entry inh	FMDV inh	VACV mCherry inh
Cc1ccc(Sc2ccc(N3CCCC(C(=O)Nc4ccc(F)cc4)C3)nn2)cc1 (configuration not stated)	-15.8%[46.1 µM]	-0.5%	-13.5%	?	-13.8%	-13.5%
CC(=O)c1c(C)[nH]c(C(=O)OCC(=O)Nc2ccc(Cl)c(S(=O)(=O)N(C)C)c2)c1C	.	-9.4%	.	.	28.2µM*	.
O=C(COC(=O)c1ccc2[nH]c3c(c2c1)CCCC3)Nc1ccccc1Cl	-11.4%[46.1 µM]	13.1%	-2.5%	-16.0%	-22.4%	5.4%
COc1cc(/C=C2\CCCc3c2nc2ccccc2c3C(=O)O)cc([N+](=O)[O-])c1O	3.5%[46.1 µM]	-23.4%	3.1%	-4.2%[46.1 µM]	-4.8%	-5.6%
COc1ccc(-c2sc3ccccc3c2-c2ccc(OCCN3CCCCC3)cc2)cc1	.	.	-17.3%	.	-27.7%	-13.9%
CCOc1cccc(=O)c2c(C)n(Cc3ccco3)c(C)c12	3.3%	39.8µM*	.	15.9%	-26.7%	.
O=C(Cc1cn2ccsc2n1)OCc1ccccc1	7.08µM*	-2.5%	18.2%	5.01µM*	15.1%	.
CN1c2ccccc2C(C)(C)C12C=Nc1c(ccc3ccccc13)O2 (configuration not stated)	-1.0%	20µM*	2.2%	1.8%	2.6%	-17.0%
Nc1nc2c([nH]c(=S)n2C2OC(CO)C(O)C2O)c(=O)[nH]1 (configuration not stated)	.	.	0.0%	.	-5.4%	i
O=C(CSc1ncccn1)NCc1ccc2c(c1)OCO2	-2.5%[46.1 µM]	-1.2%	16.3%	15.4%[46.1 µM]	0.0%	-5.0%
Cc1ccc(C)c(N(C)C(=O)CCS(=O)(=O)c2cccc3nonc23)c1	-5.5%[46.1 µM]	20µM*	-20.7%	10.4%	29.1%	-3.6%
c1ccc(-c2sc3ccccc3c2-c2ccc(OCCN3CCCC3)cc2)cc1	.	.	14.1µM*	.	?	?
O=C(Nc1ccc(F)cc1)Nc1nnc(-c2ccncc2)s1	-0.9%	-7.7%	-14.0%	?	?	-20.3%
CCOC(=O)c1c(N)sc(N)c1C(=O)OCC	-11.5%	3.4%	13.0%	-3.7%	31.6µM*	-4.8%
COc1ccc(-c2c3c([nH]c(=S)c2C#N)CCC3)cc1	4.6%	44.7µM*	3.9%	10.8%	7.0%	-8.8%
O=c1cc(-c2ccccc2)cc(-c2ccccc2)n1O	.	1.7%	?	.	-4.0%	14.1µM*
COc1ccc2ccc3c(c2c1)N=CC1(O3)N(C)c2ccccc2C1(C)C (configuration not stated)	?	22.4µM*	-3.0%	0.3%	.	-13.5%
Cc1cc2ccccc2n1CCNC(=O)c1ccc(Br)cc1	1.6%[46.1 µM]	1.6%	3.2%	-13.4%[46.1 µM]	-6.6%	-5.8%
COc1ccccc1CNc1cc(CSc2ccc(Cl)cc2)nc(C)n1	?	-12.9%	-24.3%	-7.5%	39.8µM*	.
N#CC(C#N)=C1C(=O)N(CCN2CCCCC2)c2ccccc21	-10.5%[46.1 µM]	-14.7%	4.9%	15.7%[46.1 µM]	?	-4.5%
Cc1ccc(/C=C/C(=O)O)cc1S(=O)(=O)NCCCO	0.3%	39.8µM*	-13.8%	-0.3%	-5.7%	.
